Screening data from PubChem.
KDM5B inh = inhibitors of human KDM5B histone demethylase; Q9UGL1; KDM5B demethylase, FDH-coupled NADH fluorescence (FDH is formaldehyde dehydrogenase); Potency, µM (titrated, usually from 57.7 µM), usual class: inhibitors; 220,000 tested, 2.6% active; AID 1347165; active = well fitted inhibition curve with a large enough effect; inconclusive = small, poorly fitted or top-dose-only effect; inactive = no such curve, though single readings can be large or run the other way; note: potency is the fitted concentration of half-maximal effect; 0% is about no effect; nearly all actives have a fitted effect of over 70% in size
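Compound dilutions met 200 nM (final) KDM5BΔAP for 10 min at room temperature before substrate addition. The substrate mix held 12.5 µM H3K4me3 with cofactors 25 µM α-ketoglutarate and 50 µM Fe²⁺. NADH signal gain over 30 min defined activity.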
IP6K1 inhibitor = IP6K1 kinase inhibition; Q92551; IP6K1 kinase, ADP-Glo luminescence, 2 h; stronger effect = lower value; activity change, % (series mostly up to about 58 µM); 140,000 tested, 0.81% active; AID 1645851; in the data active = activity change below about -25%; note: % is set by controls: 0 for no effect and ±100 for the full control effect
Target sequence (Q92551 whole entry, looked up): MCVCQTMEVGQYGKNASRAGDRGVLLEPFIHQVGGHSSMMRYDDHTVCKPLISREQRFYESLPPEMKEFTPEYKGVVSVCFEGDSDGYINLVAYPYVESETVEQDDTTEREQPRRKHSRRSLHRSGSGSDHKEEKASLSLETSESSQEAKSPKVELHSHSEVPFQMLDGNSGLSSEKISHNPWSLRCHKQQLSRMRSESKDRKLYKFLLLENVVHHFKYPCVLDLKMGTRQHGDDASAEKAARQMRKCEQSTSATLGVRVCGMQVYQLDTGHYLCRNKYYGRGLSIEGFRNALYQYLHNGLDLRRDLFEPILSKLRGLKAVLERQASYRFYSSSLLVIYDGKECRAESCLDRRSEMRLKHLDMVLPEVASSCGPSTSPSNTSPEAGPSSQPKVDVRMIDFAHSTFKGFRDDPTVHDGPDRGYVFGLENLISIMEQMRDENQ
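ADP-Glo luminescence measures ADP made by human IP6K1 during a 2 h RT reaction with ATP/IP6 (mix at 1.3 mM/130 uM); top library doses 57.5 and 19.1 uM final.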
* = called active by the depositor; i = inactive; ? = inconclusive; · = no result given. Only some compounds are listed: those with a hit (about 2.8% of all), similar ones and a draw of the others.

SMILES | KDM5B inh | IP6K1 inhibitor
CN1Cc2cccn2CC1CNC(=O)c1nn(C)c2ccccc12 (stereo unspecified) | 15.8µM* | -2.9
O=C(NC(c1ccccc1)c1ccccc1Br)C(c1ccccc1)C1CCCC1 (stereo unspecified) | i | ·
CC(C)(C)NC(=O)CC1(C(=O)N2CCC(c3c[nH]c4ccccc34)CC2)CCCC1 | i | ·
COc1ccc(C(=O)N2CCN(c3nnc4ccc(Cl)cn34)CC2)cc1 | ? | 11.9
O=C(NCCCn1cccn1)c1cccnc1N1CC2CC(C1)[C@H]1CCCC(=O)N1C2 (stereo partly specified) | 28.2µM* | -2.4
Cc1ccc(S(=O)(=O)c2nnn3c2nc(N2CCCCC2)c2ccccc23)cc1 | i | 32.0
CCc1ccc(Nc2ncncc2-c2nc(-c3ccccc3)no2)cc1 | i | -6.1
O=C(NCC(=O)N1CCN(CC(=O)N2CCCC2)CC1)c1ccc(N2CCCC2=O)cc1 | i | ·
COc1ccc(S(=O)(=O)N2CCC(C(=O)Nc3ccccc3F)CC2)c2cccnc12 | i | ·
CCC(C)NC(=O)C1CCCN1C(=O)c1cccc(-c2cccnc2)c1 (stereo unspecified) | · | -6.8
COC(=O)N(C)Cc1cccc(N2CCN(C(=O)OC(C)(C)C)CC2)c1 | · | 3.2
COc1ccccc1Nc1ccnc(N2CCN(C(=O)Nc3ccc(Cl)cc3)CC2)n1 | · | 18.7
O=C(NCc1nnc2ccc(-c3ccc(Cl)cc3)nn12)c1cc(F)ccc1Cl | 15.8µM* | 23.2
Cc1ccc(C)c(C(=O)NCc2nnc3c(-c4nc(C(C)C)no4)cccn23)c1 | ? | 2.2
CNC(=O)c1cc(C2CC2)nc2c1c(C1CCN(C(=O)N(C)C)CC1)nn2C | · | -7.2
O=C(COc1ccccc1)N1CCC(Oc2cnc3c(ccn3-c3cncnc3)c2)CC1 | i | 1.2
CCN(Cc1ccc(C(=O)NC)cc1)Cc1ccco1 | i | ·
CN1CC(=O)N(C2CCCNC2)Cc2c1ncnc2N1CCc2ccccc2C1 (stereo unspecified) | 50.1µM* | -14.8
Cc1ccc2oc(C(=O)N[C@H]3COC[C@H]3Cc3cc(C)no3)c(C)c2c1 | 15.8µM* | -1.9
O=C(CC1C=CCC1)N(Cc1ccco1)C1CC1 (stereo unspecified) | i | ·
O=C(CCc1ncc(-c2ccc(F)cc2)o1)NCc1ccc2c(c1)OCO2 | i | ·
Cc1ccc(NC(=O)CN(C)C(=O)c2ccc3c(c2)nnn3C(C)C)cc1C | i | ·
CN(C)CCOCC1(C)COc2ccc(C(=O)NCc3cccc(F)c3)cc2N1 (stereo unspecified) | 39.8µM* | -8.6
COc1ccc(CN[C@H]2C[C@H]3C(=O)NC[C@@H](CCC(=O)NCc4ccccc4)N3C2)cc1 | 35.5µM* | 3.6
COCCCNc1ncnc2sc3c(c12)CCNC3 | 25.1µM* | 2.2
SMILES | KDM5B inh | IP6K1 inhibitor
COc1ccc(CN2CC(CNc3ccccc3)C3(C2)CN(c2ccccc2)C3)cc1O (stereo unspecified) | ? | -2.1
COc1cccc([C@H]2CN(C(=O)c3c(C)nn4c(C)cc(C)nc34)C[C@@H]2N)c1 | 28.2µM* | -11.3
O=C(CSc1ccc(Cl)cc1)N[C@@H]1COCC[C@@H]1OCC1CC1 | i | 21.7
COc1cc(OC)cc(-c2nn(-c3ccc(C)cc3C)c(OC(C)=O)c2-c2ccc(NC(C)=O)cc2)c1 | ? | -17.4
Cc1cn2nc(C(=O)Nc3ccc(N(C)C)cc3)cc2c(N2CCSCC2)n1 | i | 5.8
CNc1cc(C(=O)N[C@H](c2cccs2)C2CC(O)C2)ccn1 (stereo partly specified) | 28.2µM* | 0.0
COc1ccc(NC(=O)c2cccc3c2CCN3C(=O)Nc2ccc(F)cc2)cc1 | i | -15.6
CN(C)C(=O)c1nc(C(C)(C)C)c2ccccn12 | 112µM* | -7.4
CCc1noc(-c2cccn3c(CNC(=O)COc4ccc(F)cc4)nnc23)n1 | 22.4µM* | 7.9
O=C(Nc1ccc2ncnc(N3CCCCC3)c2c1)c1ccsc1 | i | 4.5
CCCc1noc(-c2cccn3c(CNC(=O)C4CCCC4)nnc23)n1 | 28.2µM* | 8.0
O=C(NC1CC1)c1nc(-c2cccc(C(F)(F)F)c2)c2ccccn12 | ? | 4.7
COC(=O)C1=C(C)N(c2ccc3c(c2)OCO3)C(=O)NC1c1c(F)cccc1Cl (stereo unspecified) | i | ·
COc1ccccc1CNc1nc(-c2ccc(CN(C)C(C)=O)cc2)cs1 | i | ·
COc1ccc(C2(C(N)=O)CCCC2)cc1 | i | ·
O=C(CS)Nc1ccc2ccccc2c1 | i | ·
CC(=O)N1CCCN(c2ncnc3c2CN(C2CCCNC2)C(=O)CN3C)CC1 (stereo unspecified) | 50.1µM* | -11.6
Cc1nc(-c2ccccc2F)sc1C(=O)N1CCCC(C(=O)O)C1 (stereo unspecified) | i | ·
Cc1noc(C)c1-c1cc2c(cc(C)n2CCN(C)C)c(-c2ccnn2C)n1 | 35.5µM* | -16.0
COC(=O)c1c(C)[nH]c(C(=O)N2CCCC2c2ccc3c(c2)OCCO3)c1C (stereo unspecified) | i | ·
N[C@@H](Cc1cc(I)c(Oc2cc(I)c(O)c(I)c2)c(I)c1)C(=O)O | · | -25.0
